The values below come from PubChem BioAssay (NCATS).

The structures appear in SMILES notation. A number with no mark means an inactive call. Inconclusive results are not listed. The source made the active and inactive calls. Unless noted, calls come from the whole dose curve; as a rule, active = well fitted curve in either direction with a large enough effect (not every such curve was filed as active); inconclusive = small, poorly fitted or top-dose-only effect, or another doubt; inactive = flat fitted curve, though single readings scatter.

Experiment [1] concerns the target Lysosomal acid glucosylceramidase (Homo sapiens) (UniProt P04062). As to the kind of experiment: Glucocerebrosidase-p2 (AID 348; in the data active = potency below about 10 µM; note: potency is the fitted concentration of half-maximal effect). The following applies: purified GBA, blue fluorogenic substrate, 40 min. In a few lines:
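Compounds titrated from 0.6 nM upwards against 0.2 nM enzyme in pH 5.9 citric acid/KH2PO4, taurocholate, tween-20; blue fluorogenic substrate 80 uM, 40 min room temperature, stopped and read Ex 365/Em 440 for AC50.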

Experiment [2] deals with Cytochrome P450 1A2 (Homo sapiens) (UniProt P05177). Put plainly: p450-cyp1a2 (AID 410; calls by dose curve; note: potency is the fitted concentration of half-maximal effect;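 for activity change, negative = inhibition: -100% = full effect of reference inhibitor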). As to conditions: recombinant CYP1A2, luciferin-ME demethylation, luminescence; series mostly up to 11.4 µM. The procedure, abridged:
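Inhibition was calculated relative to 57 uM furafylline (full inhibition). The reaction used human CYP1A2 at 20nM with Luciferin-ME at its Km, 100uM, driven by an NADPH-regenerating system for 60 min at room temperature.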

Experiment [3] can be described thus: NFAT Signaling Pathway (AID 444).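 Note: carbachol stimulus at about its EC50 of 1 µM final; % is set by controls: 0 for no effect and ±100 for the full control effect.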 As to conditions: Jurkat NFAT-bla M1, carbachol, beta-lactamase ratio, 5 h; at 7.69 µM (top of the series) unless noted. The procedure, abridged:
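Jurkat cells with NFAT-driven β-lactamase reporter and co-expressed M1 receptor, stimulated with carbachol (final 1 uM, ~EC50), compound titration, 5 h at 37 °C. CCF4 loaded 1 h at RT; 460/530 nm ratio gave %activity and AC50.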

The target of experiment [4] is Glucocorticoid receptor (Homo sapiens) (UniProt P04150). Put plainly: GR-GFP Redistribution (AID 450;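 active = compounds whose dose series gives a full or clear partial fitted curve of increased nuclear translocation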; note: potency is the fitted concentration of half-maximal effect). The following applies: U2OS GR-GFP nuclear translocation, laser cytometry, 2 h.
Experiment [5] has the same target. As to the kind of experiment: GR-EFC Redistribution (AID 451; calls by dose curve; note: potency is the fitted concentration of half-maximal effect). As to conditions: CHO-K1 GR-EFC translocation, beta-gal luminescence, 2 h. In a few lines:
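CHO-K1 cells expressing nuclear EA and GR-ED fragments of b-gal; compounds titrated up to 46 uM final, 2 h at 37 C. GR nuclear translocation read as complemented b-gal luminescence after 1 h RT detection.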

In experiment [6] the target is Mitogen-activated protein kinase 10 (Mus musculus) (UniProt Q61831). Put plainly: JNK3 AlphaScreen Assay (AID 530).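 Note: kinase came from lysate of stimulated human HepG2 cells; signal reports phosphorylation of biotinylated GST-cJun 1-79 at Ser73 with 10 µM ATP; % is set by controls: 0 for no effect and ±100 for the full control effect.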 As to conditions: JNK3 lysate, c-Jun phosphorylation; series mostly up to 57.1 µM. In a few lines:
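qHTS format: compounds tested as titrations against IL-1beta/TNF-alpha-activated HepG2 lysate JNK3 with biotin-GST-cJun substrate and 10 uM ATP at room temperature. Loss of anti-phospho-cJun AlphaScreen signal indicates inhibition.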
(Alpha assays give light when donor and acceptor beads are brought close together.)

For experiment [7], the target named is 3',5'-cyclic-AMP phosphodiesterase 4B (Homo sapiens) (UniProt Q07343). As to the kind of experiment: qHTS Assay for Inhibitors of PDE-IV (AID 607; active = well fitted activation curve with a large enough effect in the main read-out, with a control signal flat, not every such curve was filed as active; note: % of control where 0% means no effect). As to conditions: HEK293 ACTOne CNG channel cells, membrane potential fluorescence; series mostly up to 22.9 µM. The procedure, abridged:
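ACTOne HEK293 cells carry a modified cAMP-gated CNG channel and express endogenous PDE4; plated 1000 cells/well, compounds up to 22.9 uM final. Membrane-potential dye fluorescence (ex 535/em 590) was read; parental cells received 10 uM forskolin + 100 uM RO 20-1724.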
In general terms: In qHTS, concentration-response curves come from the screen itself.

For experiment [8], the target named is Cytochrome P450 2C9 (Homo sapiens) (UniProt P11712). As to the kind of experiment: qHTS Assay for Inhibitors and Substrates of Cytochrome P450 2C9 (AID 883; active = well fitted curve in the direction sought with a large enough effect; an effect the other way counts as inactive or inconclusive; note: potency is the fitted concentration of half-maximal effect; nearly all actives have a fitted effect of over 60% in size). As to conditions: recombinant CYP2C9, luciferin-H luminescence, 60 min; series mostly up to 57.1 µM. In a few lines:
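10nM CYP2C9 + 100uM Luciferin-H (=KM), 25mM KPO4; cpd 10 min 37C; NADPH regen, 60 min 37C; stop/detect with P450 Glo-Buffer 20 min; luminescence. Norm. to 57uM sulphaphenazole as full inhibition.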

In experiment [9] the target is Cytochrome P450 3A4 (Homo sapiens) (UniProt P08684). As to the kind of experiment: qHTS Assay for Inhibitors and Substrates of Cytochrome P450 3A4 (AID 884; active = well fitted curve in the direction sought with a large enough effect; an effect the other way counts as inactive or inconclusive; note: potency is the fitted concentration of half-maximal effect; nearly all actives have a fitted effect of over 50% in size). As to conditions: recombinant CYP3A4, Luciferin-PPXE luminescence; series mostly up to 57.1 µM. The procedure, abridged: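 20 nM human CYP3A4 with 25 uM Luciferin-PPXE (at KM) in 200 mM KPO4, preincubated 10 min with compound; NADPH regeneration started a 60 min RT reaction. Luciferin detected by luminescence, normalized to 57 uM ketoconazole as full inhibition.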

Experiment [10] shares this target. As to the kind of experiment: qHTS Assay for Activators of Cytochrome P450 3A4 (AID 885; active = well fitted curve in the direction sought with a large enough effect; an effect the other way counts as inactive or inconclusive; note: nearly all actives have a fitted effect of over 65% in size). The following applies: recombinant CYP3A4, Luciferin-PPXE luminescence, 60 min; series mostly up to 57.1 µM. The procedure, abridged: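 20nM CYP3A4 + 25uM Luciferin-PPXE (=KM), 200mM KPO4; cpd 10 min RT; NADPH regen, 60 min RT; stop w/ detection buffer, 20 min; luminescence. Normalized to 57 uM ketoconazole.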

Experiment [11] has as its target Cytochrome P450 2C19 (Homo sapiens) (UniProt P33261). As to the kind of experiment: qHTS Assay for Inhibitors and Substrates of Cytochrome P450 2C19 (AID 899; active = well fitted curve in the direction sought with a large enough effect; an effect the other way counts as inactive or inconclusive; note: nearly all actives have a fitted effect of over 60% in size; note: potency is the fitted concentration of half-maximal effect). The following applies: recombinant CYP2C19, luciferin-H EGE luminescence; series mostly up to 11.4 µM. The procedure, abridged: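 Luminescent read-out of luciferin formed from Luciferin-H EGE (10uM, equal to KM). Enzyme 5nM in 50mM KPO4; compound added, 10 min at 37C, then NADPH regenerating system for 60 min at 37C. Full inhibition defined by 57uM ketoconazole.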

A short description of experiment [12]: AP1 Signaling Pathway (AID 357). Note: % is set by controls: 0 for no effect and ±100 for the full control effect. As to conditions: ME-180 AP-1-bla reporter, EGF-induced, beta-lactamase ratio, 5 h; at 7.69 µM (top of the series) unless noted. The procedure, abridged: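 AP-1-bla ME-180 cells with beta-lactamase reporter under AP-1 response element, stimulated with EC50 EGF; compounds titrated, 5 hours at 37 degrees Celsius. CCF4 read at 460/530 nm ratio; positive and negative modulators judged by AC50.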

The nature of experiment [13]: Stat Signaling Pathway (AID 446).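 Note: ME-180 cervical cancer cells given 40 pM IL-6 alongside compound; SIE-controlled beta-lactamase reporter measured as 460/530 nm FRET emission ratio; % is set by controls: 0 for no effect and ±100 for the full control effect.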 The following applies: ME-180 (cervical carcinoma) SIE beta-lactamase reporter, IL-6 stimulated, 5 h; at 7.69 µM (top of the series) unless noted. The procedure, abridged:
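ME-180 SIE-bla cells; overnight plating; cpd + IL-6 40 pM, 5 h, 37 C; LiveBLAzer 2.5 h RT; 460/530 nm emission ratio. Normalized to 300 pM IL-6 and 125 nM JAK inhibitor controls.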

For experiment [14], the target named is Cytochrome P450 2D6 (Homo sapiens) (UniProt P10635). Put plainly: qHTS Assay for Inhibitors and Substrates of Cytochrome P450 2D6 (AID 891; active = well fitted curve in the direction sought with a large enough effect; an effect the other way counts as inactive or inconclusive; note: potency is the fitted concentration of half-maximal effect; nearly all actives have a fitted effect of over 60% in size). The following applies: recombinant CYP2D6, luciferin-ME EGE luminescence; series mostly up to 11.4 µM. In a few lines: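 Human CYP2D6 (5 nM) with 30 uM Luciferin-ME EGE (at Km) in 100 mM KPO4, compound preincubated 10 min, then NADPH regeneration system for 60 min at room temperature. Luciferin read by luminescence; normalized to 1.43 uM quinidine.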
Sequence of Cytochrome P450 2D6 (Homo sapiens) (P10635 whole entry, looked up): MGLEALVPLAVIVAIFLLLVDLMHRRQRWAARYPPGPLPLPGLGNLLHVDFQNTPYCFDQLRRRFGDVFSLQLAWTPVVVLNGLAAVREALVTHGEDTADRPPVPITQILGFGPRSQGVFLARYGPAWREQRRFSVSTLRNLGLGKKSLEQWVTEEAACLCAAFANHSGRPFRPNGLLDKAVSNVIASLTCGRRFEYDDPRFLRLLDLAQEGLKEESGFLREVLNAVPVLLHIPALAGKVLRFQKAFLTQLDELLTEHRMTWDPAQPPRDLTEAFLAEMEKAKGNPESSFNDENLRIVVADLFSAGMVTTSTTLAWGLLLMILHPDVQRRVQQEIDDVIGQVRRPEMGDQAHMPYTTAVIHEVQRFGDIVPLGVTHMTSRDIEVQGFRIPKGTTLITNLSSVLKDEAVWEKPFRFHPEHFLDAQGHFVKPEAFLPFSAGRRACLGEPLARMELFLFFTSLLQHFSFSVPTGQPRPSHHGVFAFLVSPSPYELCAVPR

Sequence of Glucocorticoid receptor (Homo sapiens) (P04150 whole entry, looked up): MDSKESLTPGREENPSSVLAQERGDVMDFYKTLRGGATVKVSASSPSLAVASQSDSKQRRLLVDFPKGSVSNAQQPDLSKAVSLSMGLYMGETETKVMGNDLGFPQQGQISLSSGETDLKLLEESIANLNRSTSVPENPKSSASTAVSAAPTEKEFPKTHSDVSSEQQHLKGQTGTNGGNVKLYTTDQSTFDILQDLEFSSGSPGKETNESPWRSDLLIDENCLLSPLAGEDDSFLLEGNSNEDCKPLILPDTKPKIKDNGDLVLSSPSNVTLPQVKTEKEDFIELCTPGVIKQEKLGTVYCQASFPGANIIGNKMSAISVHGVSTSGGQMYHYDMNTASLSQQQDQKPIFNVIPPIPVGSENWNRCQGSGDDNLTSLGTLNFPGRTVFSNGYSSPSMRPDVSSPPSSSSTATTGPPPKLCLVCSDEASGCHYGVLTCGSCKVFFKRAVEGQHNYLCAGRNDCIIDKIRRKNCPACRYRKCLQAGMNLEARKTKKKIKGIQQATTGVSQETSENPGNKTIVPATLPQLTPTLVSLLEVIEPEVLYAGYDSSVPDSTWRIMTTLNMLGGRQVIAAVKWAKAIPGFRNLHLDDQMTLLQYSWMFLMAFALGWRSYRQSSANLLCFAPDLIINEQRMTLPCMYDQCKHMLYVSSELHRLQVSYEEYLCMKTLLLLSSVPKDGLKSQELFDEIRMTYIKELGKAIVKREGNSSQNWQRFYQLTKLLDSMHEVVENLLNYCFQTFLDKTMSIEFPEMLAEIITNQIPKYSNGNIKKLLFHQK
Sequence of 3',5'-cyclic-AMP phosphodiesterase 4B (Homo sapiens) (Q07343 whole entry, looked up): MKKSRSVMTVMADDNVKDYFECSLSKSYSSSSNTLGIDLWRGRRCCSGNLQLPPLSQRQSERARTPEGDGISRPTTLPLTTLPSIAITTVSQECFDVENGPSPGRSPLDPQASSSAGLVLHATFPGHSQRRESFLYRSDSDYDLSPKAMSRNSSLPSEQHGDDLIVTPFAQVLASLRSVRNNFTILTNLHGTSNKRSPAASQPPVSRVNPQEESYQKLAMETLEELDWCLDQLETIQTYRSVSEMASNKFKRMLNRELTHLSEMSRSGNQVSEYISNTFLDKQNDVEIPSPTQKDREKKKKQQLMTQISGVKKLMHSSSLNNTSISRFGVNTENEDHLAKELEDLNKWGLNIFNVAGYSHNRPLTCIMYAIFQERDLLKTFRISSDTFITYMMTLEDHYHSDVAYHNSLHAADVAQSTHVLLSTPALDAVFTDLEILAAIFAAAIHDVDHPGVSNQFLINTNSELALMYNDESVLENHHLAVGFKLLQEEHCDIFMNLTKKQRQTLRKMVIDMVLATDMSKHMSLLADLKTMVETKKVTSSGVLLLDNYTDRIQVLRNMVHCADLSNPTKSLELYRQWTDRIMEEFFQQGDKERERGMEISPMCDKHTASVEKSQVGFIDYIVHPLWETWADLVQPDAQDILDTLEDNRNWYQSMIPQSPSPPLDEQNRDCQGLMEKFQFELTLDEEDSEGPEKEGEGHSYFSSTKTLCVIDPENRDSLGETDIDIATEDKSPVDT
Sequence of Lysosomal acid glucosylceramidase (Homo sapiens) (P04062 whole entry, looked up): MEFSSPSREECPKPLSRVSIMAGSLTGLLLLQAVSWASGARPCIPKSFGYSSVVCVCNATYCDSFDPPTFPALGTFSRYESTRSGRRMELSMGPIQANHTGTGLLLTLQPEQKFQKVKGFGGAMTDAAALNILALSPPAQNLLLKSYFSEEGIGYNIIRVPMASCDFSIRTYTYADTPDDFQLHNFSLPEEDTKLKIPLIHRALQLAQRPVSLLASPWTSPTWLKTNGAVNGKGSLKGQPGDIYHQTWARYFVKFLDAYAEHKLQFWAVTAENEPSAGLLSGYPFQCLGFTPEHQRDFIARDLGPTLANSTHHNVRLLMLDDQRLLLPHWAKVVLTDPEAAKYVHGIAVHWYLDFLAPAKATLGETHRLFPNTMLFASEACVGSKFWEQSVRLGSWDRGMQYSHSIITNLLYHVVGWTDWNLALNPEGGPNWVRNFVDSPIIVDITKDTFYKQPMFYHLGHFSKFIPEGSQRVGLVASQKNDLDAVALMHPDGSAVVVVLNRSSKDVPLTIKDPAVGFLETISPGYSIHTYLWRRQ
Sequence of Cytochrome P450 1A2 (Homo sapiens) (P05177 whole entry, looked up): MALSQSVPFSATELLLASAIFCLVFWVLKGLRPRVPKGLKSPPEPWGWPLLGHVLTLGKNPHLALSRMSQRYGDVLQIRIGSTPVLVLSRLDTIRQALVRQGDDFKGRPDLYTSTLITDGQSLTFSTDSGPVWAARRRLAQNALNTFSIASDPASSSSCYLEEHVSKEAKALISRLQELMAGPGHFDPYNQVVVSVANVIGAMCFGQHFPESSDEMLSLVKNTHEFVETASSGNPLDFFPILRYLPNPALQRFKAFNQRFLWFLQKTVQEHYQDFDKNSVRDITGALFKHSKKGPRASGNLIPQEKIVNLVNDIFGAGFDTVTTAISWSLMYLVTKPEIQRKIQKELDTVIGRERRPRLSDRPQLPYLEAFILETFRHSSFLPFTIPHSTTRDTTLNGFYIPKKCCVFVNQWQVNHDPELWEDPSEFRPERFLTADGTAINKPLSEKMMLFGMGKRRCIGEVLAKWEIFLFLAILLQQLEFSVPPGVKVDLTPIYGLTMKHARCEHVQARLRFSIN
Sequence of Cytochrome P450 3A4 (Homo sapiens) (P08684 whole entry, looked up): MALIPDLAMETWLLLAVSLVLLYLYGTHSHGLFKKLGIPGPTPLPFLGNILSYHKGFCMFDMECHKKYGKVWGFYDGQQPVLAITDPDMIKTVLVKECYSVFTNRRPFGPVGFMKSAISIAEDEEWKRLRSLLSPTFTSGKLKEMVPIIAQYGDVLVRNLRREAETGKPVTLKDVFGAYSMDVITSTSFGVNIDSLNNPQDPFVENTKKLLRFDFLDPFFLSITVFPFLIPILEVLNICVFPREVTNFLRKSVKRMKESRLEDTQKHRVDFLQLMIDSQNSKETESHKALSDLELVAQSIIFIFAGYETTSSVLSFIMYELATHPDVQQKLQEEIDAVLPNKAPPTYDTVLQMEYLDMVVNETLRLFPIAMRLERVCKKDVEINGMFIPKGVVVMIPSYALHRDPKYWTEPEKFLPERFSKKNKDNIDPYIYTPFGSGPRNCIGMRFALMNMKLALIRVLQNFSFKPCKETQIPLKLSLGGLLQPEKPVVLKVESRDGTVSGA
Sequence of Cytochrome P450 2C19 (Homo sapiens) (P33261 whole entry, looked up): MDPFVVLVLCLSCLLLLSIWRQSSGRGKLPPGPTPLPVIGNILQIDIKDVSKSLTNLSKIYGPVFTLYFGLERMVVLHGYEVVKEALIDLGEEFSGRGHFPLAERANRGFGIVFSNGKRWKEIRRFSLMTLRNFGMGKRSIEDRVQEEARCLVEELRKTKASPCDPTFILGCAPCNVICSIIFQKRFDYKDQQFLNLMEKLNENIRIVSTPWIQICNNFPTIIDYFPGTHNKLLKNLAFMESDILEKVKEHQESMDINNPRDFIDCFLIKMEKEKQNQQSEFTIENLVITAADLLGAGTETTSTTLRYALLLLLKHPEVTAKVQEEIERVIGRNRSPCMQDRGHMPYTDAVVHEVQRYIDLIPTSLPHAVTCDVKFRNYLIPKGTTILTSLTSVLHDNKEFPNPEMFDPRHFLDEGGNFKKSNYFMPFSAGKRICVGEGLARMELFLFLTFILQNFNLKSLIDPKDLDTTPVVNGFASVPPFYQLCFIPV
Sequence of Cytochrome P450 2C9 (Homo sapiens) (P11712 whole entry, looked up): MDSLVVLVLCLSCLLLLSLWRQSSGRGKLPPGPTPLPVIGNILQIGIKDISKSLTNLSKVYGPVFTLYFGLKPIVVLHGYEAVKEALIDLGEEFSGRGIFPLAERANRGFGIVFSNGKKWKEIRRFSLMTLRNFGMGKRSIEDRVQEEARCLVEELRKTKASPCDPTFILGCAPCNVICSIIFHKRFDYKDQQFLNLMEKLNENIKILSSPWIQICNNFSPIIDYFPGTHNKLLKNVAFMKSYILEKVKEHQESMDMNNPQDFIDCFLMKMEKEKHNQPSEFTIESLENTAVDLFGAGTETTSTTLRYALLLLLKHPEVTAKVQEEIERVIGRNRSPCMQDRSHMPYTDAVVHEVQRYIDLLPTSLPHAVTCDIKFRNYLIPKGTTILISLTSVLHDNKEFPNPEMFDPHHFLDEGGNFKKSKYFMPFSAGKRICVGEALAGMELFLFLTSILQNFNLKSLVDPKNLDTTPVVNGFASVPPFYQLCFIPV

For `CSC([N-]/N=C/c1cccc(C)n1)=[S]=[Cu].CS[C@H]([S-])[N-]/N=C/c1cccc(C)n1`, the Potency in [1] is > 11.4 µM; in experiment [2], 0.631 µM (active); in experiment [4], > 46 µM; in [5], > 9.22 µM; in [8], 0.251 µM (active); in [9], 3.98 µM (active). Further, the Potency in experiment [11] was 0.199 µM (active). Also, the activity change, negative = inhibition in experiment [3] is -102% (active); in experiment [6], -6.87% [at 11.4 µM]. In addition, the call in experiment [7] was inactive. For the same compound, the activity change, positive = activation in experiment [10] is -73.3% [at 11.4 µM].

For `Cc1ccc(S(=O)ON2CCC(C(=O)O)(c3ccccc3)CC2)cc1` (stereo unspecified), the Potency in experiment [1] is > 11.4 µM; in [5], > 9.22 µM. The values for the activity change, negative = inhibition in [12], in experiment [3] and in experiment [6] were -1.29%, 5.73% and 5.44% [at 11.4 µM], respectively. In experiment [13], the activity, negative = inhibition is 8.69%. Besides, the compound was called inactive in experiment [7]. Further, the Potency entry in experiment [11] was “inactive”.

`CN1CCN(c2ccc([N+](=O)[O-])c3[nH]o[n+](=O)c23)CC1`: the Potency in [1] was > 11.4 µM; in [4], > 46 µM; in [5], > 9.22 µM. The activity change, negative = inhibition is -7.81% in experiment [12] and -3.28% [at 11.4 µM] in [6]. In addition, the activity, negative = inhibition in experiment [13] is 11.3%. In addition, the call in [7] was inactive.

Take `CCc1ccc(CCN2CCCCC2)nc1`: the Potency was > 11.4 µM in experiment [1], > 46 µM in experiment [4], > 9.22 µM in experiment [5] and 1.58 µM (active) in experiment [14]. The activity change, negative = inhibition is 15.5% in experiment [12] and -21.3% in [3]. Besides, the compound was called inactive in experiment [7].

As to `NC[C@@H](O)CSP(=O)(O)O`, the activity change, negative = inhibition is -1.23% in experiment [12], -18.7% in experiment [3] and -5.07% [at 11.4 µM] in experiment [6]. In addition, the Potency entry in experiment [2] was “inactive”. In addition, in [13], the activity, negative = inhibition is 2.46%. For the same compound, the Potency in experiment [4] is > 46 µM; in experiment [5], > 9.22 µM. Further, the result in experiment [7] was inactive.
